This passage reports outcome results from PubChem BioAssay AID720597 (Broad Institute, 2013).

Molecules are shown by their SMILES. Entries with a potency or affinity are not part of this list. Activity calls are given as the source filed them.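 How the source made its calls: active means fitted half-maximal dose no more than twice the top valid tested dose, for compounds that lower signal; inconclusive means fit invalid, or curve flat with activity between -70 and -30; inactive means potency past limit, curve flat within ±30, or signal increasing.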

The target of the assay is NAD-dependent protein deacylase sirtuin-5, mitochondrial (Homo sapiens) (UniProt Q9NXA8). Description: SIRT5 deacylase inhibitors, dose response, biochemical, fluorescence imaging, cherry-pick, set 6 (AID 720597).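 Further: lower AMC signal can also come from blocking the trypsin step.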 The note with it: Purified SirT5, succinyl-peptide-AMC/trypsin fluorescence; series mostly up to 15 µM.
Chain of NAD-dependent protein deacylase sirtuin-5, mitochondrial (Homo sapiens) (Q9NXA8 whole entry, looked up): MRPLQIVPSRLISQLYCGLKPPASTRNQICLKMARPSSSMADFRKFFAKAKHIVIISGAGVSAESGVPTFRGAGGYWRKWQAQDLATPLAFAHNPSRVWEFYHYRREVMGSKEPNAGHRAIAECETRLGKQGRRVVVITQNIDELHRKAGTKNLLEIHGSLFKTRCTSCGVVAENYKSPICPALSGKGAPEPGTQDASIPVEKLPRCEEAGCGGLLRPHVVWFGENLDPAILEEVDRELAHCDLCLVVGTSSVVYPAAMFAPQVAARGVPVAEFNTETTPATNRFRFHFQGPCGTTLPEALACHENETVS
`C[C@@H]1CN([C@@H](C)CO)S(=O)(=O)c2ccc(C#CC3CC3)cc2O[C@@H]1CN(C)C(=O)c1cccc(F)c1`: the compound was classed as inactive.

As for `C[C@H]1CN([C@@H](C)CO)C(=O)c2cccc(NC(=O)c3nc4ccccc4s3)c2O[C@H]1CN(C)Cc1ccc(C(F)(F)F)cc1`, the result was inactive. For `C[C@@H]1CN([C@H](C)CO)S(=O)(=O)c2ccc(C#Cc3ccc(F)cc3)cc2O[C@@H]1CN(C)S(=O)(=O)c1ccc(F)cc1`, the call was inactive. Under `COc1ccc(NC(=O)N(C)C[C@H]2Oc3cc(C#CCC(C)C)ccc3S(=O)(=O)N([C@H](C)CO)C[C@H]2C)cc1` stands “inactive”. The entry for `Cc1ccc(-c2ccc3c(c2)O[C@@H](CN(C)Cc2ccccc2)[C@@H](C)CN([C@@H](C)CO)S3(=O)=O)cc1` is “inactive”; for `CN(C)c1ccc2c(c1)[C@@H]1C[C@@H](CC(=O)NCc3ccccc3)O[C@H](CO)[C@@H]1O2` it is “inactive”; for `COc1ccc(S(=O)(=O)Nc2ccc3c(c2)C(=O)N([C@H](C)CO)C[C@H](C)[C@H](CN(C)S(=O)(=O)c2cccs2)OCCCC[C@H](C)O3)cc1` it is “inactive”. Under `CC(C)CC#Cc1ccc2c(c1)O[C@H](CN(C)S(=O)(=O)c1cccc(F)c1)[C@@H](C)CN([C@@H](C)CO)S2(=O)=O` stands “inactive”.

`O=C1CN(S(=O)(=O)c2ccccc2)C[C@@H]2[C@H](c3ccc(C#Cc4ccccc4)cc3)[C@H](CO)N12`: the outcome was inactive. Under `C[C@H](CO)N1C[C@H](C)[C@H](CN(C)Cc2ccc(Oc3ccccc3)cc2)Oc2ccc(NC(=O)Cc3ccccc3)cc2C1=O` stands “inactive”. For `C[C@@H]1CN([C@@H](C)CO)C(=O)c2cc(NS(=O)(=O)c3cccs3)ccc2O[C@@H](C)CCCCO[C@@H]1CN(C)Cc1ccc(C(F)(F)F)cc1`, the compound was classed as inactive.

On to `C[C@@H]1CN([C@@H](C)CO)S(=O)(=O)c2ccc(C#C[C@@H](C)O)cc2O[C@@H]1CN(C)Cc1ccc(-c2ccccc2)cc1`, for which the compound was called inactive.
